Screens as filed in PubChem BioAssay.
RORgamma inh – inhibitors of mouse ROR gamma transcriptional activity. P51450. Drosophila S2 Gal4-RORgamma UAS-luciferase reporter, 20 h. Potency, µM (series often up to 53.6 µM), for the others: at the top dose activity change, negative = inhibition, most hits filed as inhibitors. actives 5.4% (n = 310,000). AID 2551; further: potency means the concentration at half of the fitted maximal effect; on the % scale 0 is the no-effect control and ±100 the full control effect; nearly all actives have a fitted effect of over 60% in size
Target sequence (P51450 whole entry, looked up, the tested form may be a part): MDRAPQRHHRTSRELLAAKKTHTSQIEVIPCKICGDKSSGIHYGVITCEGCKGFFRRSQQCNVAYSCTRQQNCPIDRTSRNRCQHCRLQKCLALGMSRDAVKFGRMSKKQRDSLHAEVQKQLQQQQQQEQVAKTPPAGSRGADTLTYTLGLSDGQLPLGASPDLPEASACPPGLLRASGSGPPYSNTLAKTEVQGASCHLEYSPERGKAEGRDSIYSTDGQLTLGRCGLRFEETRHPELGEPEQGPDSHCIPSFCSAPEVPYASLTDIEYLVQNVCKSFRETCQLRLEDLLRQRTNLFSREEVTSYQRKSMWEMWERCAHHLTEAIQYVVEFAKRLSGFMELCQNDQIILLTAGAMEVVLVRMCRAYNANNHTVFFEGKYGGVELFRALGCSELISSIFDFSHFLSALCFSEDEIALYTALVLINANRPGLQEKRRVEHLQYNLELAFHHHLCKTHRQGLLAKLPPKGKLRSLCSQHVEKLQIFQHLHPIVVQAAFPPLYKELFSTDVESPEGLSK
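Luciferase reporter read in Schneider cells carrying Gal4-RORγ (mouse) and UAS-Photinus luciferase; cells given compound 1 h before 700 uM copper sulfate induction, then incubated 20 h at ambient temperature.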
MCF10A rereplic – induces DNA re-replication in MCF 10a normal breast cells; MCF 10A DNA re-replication, Hoechst nuclear intensity, 48 h; Potency, µM (titrated, usually from 46.1 µM), without a hit: at the highest dose activity, positive = re-replication, hits mostly activators; actives 2.9% (n = 350,000); further: potency means the concentration at half of the fitted maximal effect; % of control where 0% means no effect; nearly all actives have a fitted effect of over 50% in size
SW480 rereplic – DNA re-replication induction in SW480 cells; actives 1.8% (n = 340,000); SW480 DNA re-replication, Hoechst DNA content imaging, 48 h; Potency, µM (highest dose often 46.1 µM), without a hit: at the highest dose re-replication activation, hits mostly activators; further: potency means the concentration at half of the fitted maximal effect; % of control where 0% means no effect; nearly all actives have a fitted effect of over 55% in size
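Image-based DNA-content assay: after two days of treatment, nuclei were labelled with the DNA dye Hoechst and imaged, and hits were compounds raising the count of nuclei showing high fluorescence intensity.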
VP16 counter – inhibits Gal4-VP16 luciferase reporter, ROR gamma counter-screen. Drosophila S2 Gal4-VP16 UAS-luciferase, luminescence, 20 h. Potency, µM (highest dose often 53.6 µM), inactives show at the highest dose activity, negative = inhibition, usual class: inhibitors. actives 3.5% (n = 310,000);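 further: Gal4-VP16 expression switched on by copper sulfate through the metallothionein promoter; potency means the concentration at half of the fitted maximal effect; on the % scale 0 is the no-effect control and ±100 the full control effect; nearly all actives have a fitted effect of over 50% in size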
IL1B secr inh – blocks inflammasome-driven IL-1 beta release | activity change, % at 57.5 µM | AID 743279 | THP-1 LPS/ATP IL-1B secretion, AlphaLISA, 16 h; active compounds read low | actives 4.7% (n = 360,000); in the data active means activity change below about -50%; inconclusive means mostly about -30% to -49%; further: on the % scale 0 is the no-effect control and ±100 the full control effect
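Secreted IL-1B measured by AlphaLISA bead assay after 16 h compound exposure of THP-1 cells; compounds (final up to 57.5 uM) added 1 h before LPS (250 ng/mL) and ATP (1.25 mM) stimulation; lower signal means less secretion.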
The depositor's hits bear a star; ? = inconclusive; / = no result shown; [ ] = remark or other dose. In the library only some 11% were active in any assay of this set; here they are far more common. Unless noted, the call rests on the fitted dose curve; in most records, active means well fitted curve in the direction sought with a large enough effect; inconclusive means small, poorly fitted or top-dose-only effect, or another doubt; inactive means no such curve, though single readings can be large; an effect the other way counts as inactive or inconclusive.

SMILES | RORgamma inh | MCF10A rereplic | SW480 rereplic | VP16 counter | IL1B secr inh
Cc1cc(C)c(C)c(S(=O)(=O)N2CCNC(=O)C2)c1C | / | / | / | / | -8
CCOC(=O)N1CCN(C(=S)NC(=O)c2cccc(OC)c2)CC1 | / | 26% | 10% | / | 4
CCOC(=O)c1c(-c2ccccc2)oc2ccc(OCC(=O)O)cc12 | 1% | 3% | -10% | -17% | 33
COc1ccc(C(=O)NC(=S)Nc2ccc3c4c(cccc24)CC3)cc1OC | 7.9µM* | ? | 3% | ? | 28
CCOC(=O)c1cc(C)sc1NC(=S)Nc1ccccc1 | ? | 2% | -8% | 3.2µM* | 20
CCc1nc2ccccc2n1Cc1ccccc1F | 10µM* | -6% | 13% | -20%[10 µM] | 25
Nc1c(C(=O)NC23CC4CC(CC(C4)C2)C3)sc2nc3c(c(C(F)(F)F)c12)CCC3 | 4% | 1.6µM* | ? | 3% | -11
COc1cc(OC)cc(C(=O)NCc2ccc(-n3cccc3)cc2)c1 | 8% | ? | ? | -3% | -17
O=C(CCl)Nc1cccc(Oc2ccccc2)c1 | 10µM* | ? | 13% | ? | -106*
O=c1[nH]c(Cc2cccs2)nc2scc(-c3ccc(Cl)cc3)c12 | ? | ? | -8% | -1% | 1
COc1cccc(/C=N/NC(=O)C(=O)Nc2ccccc2OC(F)(F)C(F)F)c1O | 1µM* | ? | ? | 1.4µM* | 38
O=C1/C(=C/c2ccc(O)c([N+](=O)[O-])c2)SC(=S)N1Cc1ccccc1 | -2% | ? | -6% | -1% | 9
COc1ccc(CCN2C(=O)COc3ccccc3C2C(=O)Nc2ccc3c(c2)OCCO3)cc1OC (stereo not given) | / | / | / | / | 16
CN(Cc1cc(=O)n2ccsc2n1)c1ccccc1 | 1% | 4% | ? | ? | 15
COc1ccc(S(=O)(=O)N2CCCCC2)cc1NC(=O)Cc1ccc(Br)cc1 | / | 4% | -4% | / | 0
Cc1ccc(-c2c(C(=O)N/N=C/c3ccoc3)nnn2-c2nonc2N)cc1 | 11µM* | -1% | -4% | ? | -15
CCc1ccc(/C=C2\SC(=S)N(CCCC(=O)Nc3nccs3)C2=O)cc1 | 0.56µM* | -3% | ? | -12% | 17
C=CC[C@@H](CC(=O)N(CCO)Cc1ccccc1)C(=O)N[C@H](COC(=O)[C@@H](CC=C)CC(=O)OC(C)(C)C)c1ccccc1 | / | -1% | ? | / | -72*
CCOC(=O)c1cccc(NC(=O)CCNS(=O)(=O)c2cc(Br)cnc2N)c1 | 11% | 1% | -3% | -5% | -2
CCOC(=O)c1c(C)n(C)c2cc(OCCN(CC)CC)ccc12 | 9% | 28% | 0% | 6% | -55*
CCOC(=O)N(NC(=O)C(O)(C(C)C)C(C)C)c1ccccc1 | 14% | -3% | -18% | 5% | 5
Cc1nc2c3ccccc3nc(SCC(=O)c3ccc(Cl)cc3)n2n1 | ? | ? | -90% | ? | 2
Cc1cccc(CS(=O)(=O)c2ncc(Cl)c(C(=O)NCc3ccc4c(c3)OCO4)n2)c1 | 6.3µM* | ? | -23% | 3.2µM* | -96*
Nc1c(C(=O)N2CCOCC2)sc2nc(N3CCOCC3)c3c(c12)CCCC3 | -8% | 15% | -11% | -1% | -10
CCN1CCCc2cc(CN(CCN3CCOCC3)C(=S)Nc3ccc(OC)cc3)ccc21 | ? | 15% | -4% | 0%[10 µM] | -10
SMILES | RORgamma inh | MCF10A rereplic | SW480 rereplic | VP16 counter | IL1B secr inh
CCN1C(=O)[C@H]2[C@@H](c3ccc(-c4ccc(Cl)c(Cl)c4)c(OC)c3)N[C@@](Cc3ccccc3)(C(=O)OC)[C@H]2C1=O | / | 1% | 4% | / | 0
COc1ccc(-c2cc(C(F)(F)F)c(C#N)c(=O)[nH]2)cc1 | 27% | 18µM* | 18% | -5% | 66
Cc1ccccc1N1CN(Cc2ccco2)CNC1=S | 10µM* | 0% | -13% | ? | -2
Cc1ccccc1S(=O)(=O)N1C(c2ccc(Cl)c(Cl)c2)CC=C(C(=O)O)C1c1cccc(Br)c1 (stereo not given) | / | / | / | / | 50
C[C@H](O/N=C1/[C@H]2O[C@@H]2[C@@H](O)[C@H]2[C@H]1CCn1c(=O)n(-c3ccccc3)c(=O)n12)c1cn([C@H](CO)Cc2ccccc2)nn1 | 11%[10 µM] | / | / | 6%[10 µM] | /
O=C(CCl)NC1(C(=O)O)CCCC1 | / | / | / | / | -2
